{"source": "PubChem BioAssay (NCI)", "note": "Compounds without any hit were thinned out: in the full panel of roughly 83,000, 20% have a hit.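 Negative percent growth values reflect cell death: -40 means 40% of the cells present at the start died, and -100 means all died.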 Activity calls are given as the source filed them. How the source made its calls: active means growth percent below 10; inactive means the rest."}
{"test_system": "NCI/ADR-RES ovarian", "assay": "NCI-60 one-dose screen, 48 h (100 = growth as untreated, 0 = no growth, -100 = all killed)", "conditions": "10 µM unless noted"}
{"smiles": "Nc1nc(SCc2cccc([N+](=O)[O-])c2)c2[nH]cnc2n1", "growth": "97.6% (inactive)"}
{"smiles": "N/C(=N\\c1nc2ccccc2[nH]1)NC(=O)Cc1cccc2ccccc12", "growth": "79.9% (inactive)"}
{"smiles": "O=C1NC(=O)c2cc([N+](=O)[O-])cc3cccc1c23", "growth": "95.9% (inactive)"}
{"smiles": "COc1ccc(C2CC(c3cc(OC)c(OC)c(OC)c3)=NN2C(C)=O)cc1OCC(=O)Nc1nc2ccc(C(F)(F)F)cc2s1", "note": "(stereo not drawn)", "growth": "63% (inactive)"}
{"smiles": "O=C(N/N=C/c1ccc([N+](=O)[O-])cc1)c1ccc(Br)o1", "growth": "99.6% (inactive)"}
{"smiles": "O=C(NCc1ccccc1)C(Cl)Cl", "growth": "104% (inactive)"}
{"smiles": "COc1cc2c(c(OC)c1OC)-c1ccc(NNC(N)=S)c(=O)cc1[C@@H](NC(C)=O)CC2", "growth": "87.4% (inactive)"}
{"smiles": "CC(C)OC(=O)Nc1cc(F)c(F)cc1F", "growth": "102% (inactive)"}
{"smiles": "Nc1cc(C(=O)O)[nH]c(=S)n1", "growth": "100% (inactive)"}
{"smiles": "COc1ccc(OC)c(NC=O)c1", "growth": "109% (inactive)"}
{"smiles": "ClC1=C(Cl)C(Cl)=C(Cl)C1=Cc1ccccc1", "growth": "-26.5% (active)"}
{"smiles": "O=C(O)c1cc([N+](=O)[O-])ccc1Br", "growth": "98.1% (inactive)"}
{"smiles": "COC(=O)c1cc2c(=O)[nH]cc3c2c(n1)CCC3", "growth": "108% (inactive)"}
{"smiles": "CCN=C1C=CC(=C(c2ccc(N(CC)CC)cc2)c2ccc(N(CC)CC)cc2)c2ccccc21", "growth": "-16.3% (active)"}
{"smiles": "O=c1[nH]c(CN2CCN(c3cccc(Cl)c3)CC2)nc2cc(Cl)ccc12", "growth": "86.4% (inactive)"}
{"smiles": "c1ccc2c(c1)CN(CCCN1CCOCC1)C2", "growth": "98.7% (inactive)"}
{"smiles": "Nc1cc(NN=C(c2ccc(O)cc2)c2ccc(O)cc2)c([N+](=O)[O-])cc1[N+](=O)[O-]", "growth": "7.33% (active)"}
{"smiles": "O=c1cc(-c2ccccc2)oc2c(O)c(O)ccc12", "growth": "24.5% (inactive)"}
{"smiles": "COc1c(C(C)=O)c(OCCCCOc2c(C(C)=O)c(OC)c3ccoc3c2OC)c(OC)c2occc12", "growth": "22.9% (inactive)"}
{"smiles": "CNc1cc(C(=O)O)nc(NC)n1", "growth": "99.4% (inactive)"}
{"smiles": "O=[N+]([O-])c1cc([N+](=O)[O-])c(NN=C(c2ccc(O)cc2)c2ccc(O)cc2)cc1Cl", "growth": "-56.8% (active)"}
{"smiles": "NC(=O)c1c(NC(=O)COC(=O)Cc2ccccc2F)sc2c1CCC2", "growth": "110% (inactive)"}
{"smiles": "CCCCOC(=O)c1c(C)[nH]c(/C=C2\\N=C(c3ccc[nH]3)C=C2OC)c1C", "growth": "8.85% (active)"}
{"smiles": "CC(C)[N+](C)(C)CC(O)COc1cccc2ccccc12", "note": "(stereo not drawn)", "growth": "108% (inactive)"}
{"smiles": "CCCCCCCCCCCCNC(=S)N/N=C/c1ccccc1O", "growth": "77.1% (inactive)"}
{"smiles": "COCc1nc2ccccc2[nH]1", "growth": "98.9% (inactive)"}
{"smiles": "CCCCCCCCCCCCCCNC(=O)Nc1ccc(Cl)c(Cl)c1", "growth": "-0.731% (active)"}
{"smiles": "CCN(CC)CCSC(=O)C(O)(c1ccccc1)C1CCCC1", "note": "(stereo not drawn)", "growth": "84.5% (inactive)"}
{"smiles": "C=C1C(=O)O[C@H]2[C@H]1CC/C(COC(=O)NCc1ccc(Cn3c(=O)sn(-c4ccc(Cl)cc4)c3=O)cc1)=C\\CC[C@@]1(C)O[C@@H]21", "growth": "102% (inactive)"}
{"smiles": "CCOC(=O)c1c[nH]c2cc(OCC3CC3)c(OCC3CC3)cc2c1=O", "growth": "111% (inactive)"}
{"smiles": "Cc1cc(NN=C(c2ccc(O)cc2)c2ccc(O)cc2)c([N+](=O)[O-])cc1[N+](=O)[O-]", "growth": "26.3% (inactive)"}
{"smiles": "Nc1nnc(CSc2nnc3n(Cc4ccccc4)c(=O)c4c5c(sc4n23)CCCC5)s1", "growth": "94.4% (inactive)"}
{"smiles": "N#Cc1c(Cl)nc(SCC2CO2)nc1-c1ccccc1", "note": "(stereo not drawn)", "growth": "108% (inactive)"}
{"smiles": "O=C(C[n+]1ccn(CC(OCc2ccc(Cl)cc2Cl)c2ccc(Cl)cc2Cl)c1)c1ccc(F)cc1", "note": "(stereo not drawn)", "growth": "103% (inactive)"}
{"smiles": "O=C(O)CSCc1nnc2n(Cc3ccccc3)c(=O)c3c4c(sc3n12)CCCC4", "growth": "96.6% (inactive)"}
{"smiles": "COc1ccc(OC)c([N+](=O)[O-])c1C(=O)CNC(C)=O", "growth": "94.9% (inactive)"}
{"smiles": "COc1ccc2c3ccnc(C(F)(F)F)c3n(CCCCN)c2c1", "growth": "64.9% (inactive)"}
{"test_system": "T-47D breast", "assay": "NCI-60 one-dose screen, 48 h (100 = growth as untreated, 0 = no growth, -100 = all killed)", "conditions": "10 µM unless noted"}
{"smiles": "Nc1nc(SCc2cccc([N+](=O)[O-])c2)c2[nH]cnc2n1", "growth": "92.4% (inactive)"}
{"smiles": "N/C(=N\\c1nc2ccccc2[nH]1)NC(=O)Cc1cccc2ccccc12", "growth": "71.4% (inactive)"}
{"smiles": "O=C1NC(=O)c2cc([N+](=O)[O-])cc3cccc1c23", "growth": "96.1% (inactive)"}
{"smiles": "COc1ccc(C2CC(c3cc(OC)c(OC)c(OC)c3)=NN2C(C)=O)cc1OCC(=O)Nc1nc2ccc(C(F)(F)F)cc2s1", "note": "(stereo not drawn)", "growth": "67.5% (inactive)"}
{"smiles": "O=C(N/N=C/c1ccc([N+](=O)[O-])cc1)c1ccc(Br)o1", "growth": "131% (inactive)"}
{"smiles": "O=C(NCc1ccccc1)C(Cl)Cl", "growth": "102% (inactive)"}
{"smiles": "COc1cc2c(c(OC)c1OC)-c1ccc(NNC(N)=S)c(=O)cc1[C@@H](NC(C)=O)CC2", "growth": "70.7% (inactive)"}
{"smiles": "CC(C)OC(=O)Nc1cc(F)c(F)cc1F", "growth": "104% (inactive)"}
{"smiles": "Nc1cc(C(=O)O)[nH]c(=S)n1", "growth": "105% (inactive)"}
{"smiles": "COc1ccc(OC)c(NC=O)c1", "growth": "101% (inactive)"}
{"smiles": "ClC1=C(Cl)C(Cl)=C(Cl)C1=Cc1ccccc1", "growth": "-26.4% (active)"}
{"smiles": "O=C(O)c1cc([N+](=O)[O-])ccc1Br", "growth": "101% (inactive)"}
{"smiles": "COC(=O)c1cc2c(=O)[nH]cc3c2c(n1)CCC3", "growth": "91.9% (inactive)"}
{"smiles": "CCN=C1C=CC(=C(c2ccc(N(CC)CC)cc2)c2ccc(N(CC)CC)cc2)c2ccccc21", "growth": "-45.7% (active)"}
{"smiles": "O=c1[nH]c(CN2CCN(c3cccc(Cl)c3)CC2)nc2cc(Cl)ccc12", "growth": "75.9% (inactive)"}
{"smiles": "Nc1cc(NN=C(c2ccc(O)cc2)c2ccc(O)cc2)c([N+](=O)[O-])cc1[N+](=O)[O-]", "growth": "-55.9% (active)"}
{"smiles": "O=c1cc(-c2ccccc2)oc2c(O)c(O)ccc12", "growth": "68.2% (inactive)"}
{"smiles": "COc1c(C(C)=O)c(OCCCCOc2c(C(C)=O)c(OC)c3ccoc3c2OC)c(OC)c2occc12", "growth": "23% (inactive)"}
{"smiles": "CNc1cc(C(=O)O)nc(NC)n1", "growth": "102% (inactive)"}
{"smiles": "O=[N+]([O-])c1cc([N+](=O)[O-])c(NN=C(c2ccc(O)cc2)c2ccc(O)cc2)cc1Cl", "growth": "-50.4% (active)"}
{"smiles": "NC(=O)c1c(NC(=O)COC(=O)Cc2ccccc2F)sc2c1CCC2", "growth": "88.8% (inactive)"}
{"smiles": "CCCCOC(=O)c1c(C)[nH]c(/C=C2\\N=C(c3ccc[nH]3)C=C2OC)c1C", "growth": "-46.1% (active)"}
{"smiles": "CC(C)[N+](C)(C)CC(O)COc1cccc2ccccc12", "note": "(stereo not drawn)", "growth": "102% (inactive)"}
{"smiles": "CCCCCCCCCCCCNC(=S)N/N=C/c1ccccc1O", "growth": "42.2% (inactive)"}
{"smiles": "COCc1nc2ccccc2[nH]1", "growth": "104% (inactive)"}
{"smiles": "CCCCCCCCCCCCCCNC(=O)Nc1ccc(Cl)c(Cl)c1", "growth": "33.9% (inactive)"}
{"smiles": "CCN(CC)CCSC(=O)C(O)(c1ccccc1)C1CCCC1", "note": "(stereo not drawn)", "growth": "109% (inactive)"}
{"smiles": "C=C1C(=O)O[C@H]2[C@H]1CC/C(COC(=O)NCc1ccc(Cn3c(=O)sn(-c4ccc(Cl)cc4)c3=O)cc1)=C\\CC[C@@]1(C)O[C@@H]21", "growth": "47.5% (inactive)"}
{"smiles": "CCOC(=O)c1c[nH]c2cc(OCC3CC3)c(OCC3CC3)cc2c1=O", "growth": "109% (inactive)"}
{"smiles": "Cc1cc(NN=C(c2ccc(O)cc2)c2ccc(O)cc2)c([N+](=O)[O-])cc1[N+](=O)[O-]", "growth": "33.1% (inactive)"}
{"smiles": "Nc1nnc(CSc2nnc3n(Cc4ccccc4)c(=O)c4c5c(sc4n23)CCCC5)s1", "growth": "74% (inactive)"}
{"smiles": "N#Cc1c(Cl)nc(SCC2CO2)nc1-c1ccccc1", "note": "(stereo not drawn)", "growth": "97.3% (inactive)"}
{"smiles": "O=C(C[n+]1ccn(CC(OCc2ccc(Cl)cc2Cl)c2ccc(Cl)cc2Cl)c1)c1ccc(F)cc1", "note": "(stereo not drawn)", "growth": "-71.6% (active)"}
{"smiles": "O=C(O)CSCc1nnc2n(Cc3ccccc3)c(=O)c3c4c(sc3n12)CCCC4", "growth": "85% (inactive)"}
{"smiles": "COc1ccc(OC)c([N+](=O)[O-])c1C(=O)CNC(C)=O", "growth": "103% (inactive)"}
{"smiles": "COc1ccc2c3ccnc(C(F)(F)F)c3n(CCCCN)c2c1", "growth": "52.1% (inactive)"}
